This is an account of results in PubChem BioAssay (NCI).

Test systems include T-47D breast; BT-549 breast; MDA-MB-435 melanoma; SW-620 colon; MCF7 breast; HCT-116 colon; HCC-2998 colon; KM12 colon.
What all share (assay): NCI-60 one-dose screen, 48 h (100 = growth as untreated, 0 = no growth, -100 = all killed)
Settings in all cases: 10 µM unless noted

Several values for one entry are separate records, joined by “and”; a condition that tells them apart may be missing. Equal entries are not always repeated. About 83,000 compounds went through this panel and 20% of them were active in at least one assay; those are over-represented in the sample as a whole.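 Interpretation: 100, growth as untreated; towards 0, rising growth inhibition; 0, no net growth; 0 to -100, cell death. Compounds scoring below 10 were considered active.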 Values without a mark were called inactive. Activity calls are given as the source filed them.

`O=C(NNc1ccccc1)OCc1ccccc1`: the growth in the experiment on T-47D breast is 69%; with BT-549 breast, 83.1%; with MDA-MB-435 melanoma it was 34.1%; in the experiment with SW-620 colon, 54.3%; in the experiment on MCF7 breast, 104%; with HCT-116 colon, 66%. Further, the growth in the experiment with HCC-2998 colon was 75.4%; with KM12 colon it was 19.8%.
Consider `COC(=O)c1cc([N+](=O)[O-])cc([N+](=O)[O-])c1Cl`, for which the growth is -28.3% (active) with T-47D breast; 117% with BT-549 breast; 81.7% with MDA-MB-435 melanoma; 31.7% with SW-620 colon; 45.1% in the experiment with MCF7 breast; -42.8% (active) with HCT-116 colon. The growth was 106% with HCC-2998 colon and 105% in the experiment with KM12 colon.
Turning to `O=C(CCl)N1c2ccccc2Sc2c1ccc1ccccc21`, the growth with T-47D breast was 84.3%; in the experiment with BT-549 breast it was 36.9%; in the experiment on MDA-MB-435 melanoma it was 80.2%; in the experiment with SW-620 colon, 11.1%; with MCF7 breast, 66.8%; in the experiment with HCT-116 colon, 16.4%. Besides, the growth in the experiment on HCC-2998 colon is 98.5%; in the experiment on KM12 colon it was 87.2%.
Consider `N#CC(=C1SCS1)[N+](=O)[O-]`, for which the growth in the experiment on T-47D breast was 29.1%; in the experiment on BT-549 breast, -6.56% (active); in the experiment on MDA-MB-435 melanoma, 16.4%; with SW-620 colon, 19.3%; with MCF7 breast it was 16.7%; with HCT-116 colon, 35.8%. Besides, the growth is 27% in the experiment with HCC-2998 colon and 14.2% in the experiment with KM12 colon.
Take `CCC[CH2][Sn]1([CH2]CCC)[O]C2C(CO)OC(n3ccc(N)nc3=O)C2[O]1` (stereo not given): the growth in the experiment with T-47D breast was -68.8% (active); in the experiment on BT-549 breast, -85.2% (active); in the experiment with MDA-MB-435 melanoma, -75.5% (active); with SW-620 colon, -77.1% (active); with MCF7 breast it was -92.2% (active); with HCT-116 colon, -73.6% (active). Besides, the growth is -19.2% (active) with HCC-2998 colon and 7.12% (active) with KM12 colon.
As to `O=C(O)c1ccc2c(c1)C(=O)c1ccccc1C2=O`, the growth in the experiment with T-47D breast was 99.7%; in the experiment on BT-549 breast, 107%; in the experiment on MDA-MB-435 melanoma, 102%; with SW-620 colon, 97%; with MCF7 breast, 97.7%; in the experiment with HCT-116 colon, 106%. Besides, the growth was 104% with HCC-2998 colon and 98.9% in the experiment with KM12 colon.
For the compound `CC(C)(C)c1ccc(O)c(Br)c1`, the growth in the experiment on T-47D breast was 103%; with BT-549 breast it was 102%; in the experiment with MDA-MB-435 melanoma it was 92.1%; with SW-620 colon, 92.4%; in the experiment with MCF7 breast, 95.3%; in the experiment on HCT-116 colon, 93.2%. Also, the growth with HCC-2998 colon is 98%; in the experiment with KM12 colon it was 104%.
For `CCc1oc2ccccc2c1C(=O)c1cc(Br)c(O)c(Br)c1`, the growth in the experiment on T-47D breast is 62.1%; with BT-549 breast, 35.4%; in the experiment on MDA-MB-435 melanoma, -11.1% (active); with SW-620 colon, 61.4%; with MCF7 breast it was 69.2%; in the experiment with HCT-116 colon, 73.5%. Moreover, the growth with HCC-2998 colon was 85.9%; in the experiment with KM12 colon, 77.5%.
Take `Cc1nn(CCO)c(C)c1N=[N+]([O-])c1c(C)nn(CCO)c1C`: the growth is -3.43% (active) in the experiment on T-47D breast; 50.5% in the experiment on BT-549 breast; -25.4% (active) in the experiment on MDA-MB-435 melanoma; -61.2% (active) in the experiment with SW-620 colon; 4.45% (active) in the experiment on MCF7 breast; -81.9% (active) in the experiment with HCT-116 colon. Further, the growth with HCC-2998 colon is 109%; in the experiment on KM12 colon it was 81%.
Take `Cc1ccc2c(c1)sc(-c1ccc(N(C)C)cc1)[n+]2C`: the growth in the experiment on T-47D breast was 1.38% (active); with BT-549 breast, 11.9%; with MDA-MB-435 melanoma, 9.68% (active); in the experiment on SW-620 colon, 12.3%; in the experiment with MCF7 breast, 3.8% (active); in the experiment with HCT-116 colon, -8.72% (active). The figures for the growth in the experiment on HCC-2998 colon and in the experiment on KM12 colon were 2.49% (active) and 5.09% (active), respectively.
Take `O=[N+]([O-])c1ccc(N2CCN(Cc3ccccc3)CC2)c2c1no[n+]2[O-]`: the growth in the experiment on T-47D breast was 57.5%; in the experiment on BT-549 breast, -25.5% (active); in the experiment with MDA-MB-435 melanoma, -28.9% (active); in the experiment with SW-620 colon it was -68.2% (active); in the experiment with MCF7 breast, 7.84% (active); in the experiment on HCT-116 colon, -86% (active). Further, the growth with HCC-2998 colon is -14.4% (active); with KM12 colon, -52.2% (active).
For the compound `COc1ccc(/C=C2/C(=O)ON=C2C)cc1`, the growth is 93% in the experiment with T-47D breast; 107% with BT-549 breast; 109% with MDA-MB-435 melanoma; 103% in the experiment with SW-620 colon; 106% with MCF7 breast; 112% in the experiment with HCT-116 colon. In addition, the growth is 103% with HCC-2998 colon and 113% in the experiment on KM12 colon.
Take `COc1cc(/C=C/c2ccnc3ccccc23)cc(OC)c1OC`: the growth was 41.1% in the experiment with T-47D breast; 11.7% with BT-549 breast; -8.94% (active) in the experiment on MDA-MB-435 melanoma; 17.4% with SW-620 colon; 16.1% with MCF7 breast; 20% in the experiment with HCT-116 colon. Moreover, the results for the growth with HCC-2998 colon and in the experiment with KM12 colon were 34.6% and 12.4%, respectively.
As for `Clc1ccc(Cc2nc3ccccc3s2)cc1`, the growth in the experiment with T-47D breast was 79.6%; in the experiment on BT-549 breast, 86.7%; in the experiment on MDA-MB-435 melanoma, 92.5%; in the experiment on SW-620 colon it was 101%; in the experiment on MCF7 breast, 77.4%; in the experiment with HCT-116 colon, 97.8%. Besides, the growth with HCC-2998 colon was 103%; in the experiment with KM12 colon it was 93.2%.
For `COc1cc(/C=C/C(=O)CC(=O)/C=C/c2ccc(O)c(OC)c2)ccc1O`, the growth in the experiment with T-47D breast was 50.7%; with BT-549 breast it was 13.9%; in the experiment with MDA-MB-435 melanoma, 1.75% (active); in the experiment with SW-620 colon, 23.1%; in the experiment with MCF7 breast it was 17%; with HCT-116 colon, 0.952% (active). Also, the figures for the growth with HCC-2998 colon and with KM12 colon were -74.8% (active) and 0.643% (active), respectively.
Consider `C(=N\Nc1ccc2ccccc2n1)/c1ccccn1`, for which the growth in the experiment with T-47D breast is 18.9%; in the experiment on BT-549 breast it was 43.9%; with MDA-MB-435 melanoma it was 37.5%; in the experiment with SW-620 colon, 23.5%; with MCF7 breast it was 15.9%; with HCT-116 colon it was 18.4%. In addition, the growth with HCC-2998 colon is 17.1%; in the experiment on KM12 colon it was 29.1%.
In the case of `COc1cc(/C=C2\SC(=S)N(/C=C/c3nc4ccccc4[nH]c3=O)C2=O)cc(OC)c1OC`, the growth was 52.6% in the experiment on T-47D breast; 80.8% in the experiment on BT-549 breast; 81.9% in the experiment with MDA-MB-435 melanoma; 91.2% with SW-620 colon; 82.1% with MCF7 breast; 78.8% with HCT-116 colon. Besides, the growth in the experiment with HCC-2998 colon was 87.5%; in the experiment on KM12 colon, 90.4%.
In the case of `Oc1ccc(Br)cc1Sc1cc(Br)ccc1O`, the growth with T-47D breast was 17.7%; in the experiment with BT-549 breast, 43.8%; in the experiment with MDA-MB-435 melanoma it was 56.7%; in the experiment on SW-620 colon, 64.1%; with MCF7 breast it was 59.2%; in the experiment with HCT-116 colon, 34.3%. The growth is 91.7% with HCC-2998 colon and 92.9% in the experiment on KM12 colon.
As for `COC(=O)c1nc(=S)[nH]c(C(=O)OC)c1C(=O)c1ccc(Cl)c(Cl)c1`, the growth in the experiment with T-47D breast was 100%; in the experiment with BT-549 breast it was 129%; in the experiment with MDA-MB-435 melanoma, 106%; in the experiment with SW-620 colon, 106%; in the experiment with MCF7 breast it was 97.4%; with HCT-116 colon, 106%. The growth was 113% in the experiment with HCC-2998 colon and 112% in the experiment on KM12 colon.
For `CN(C)c1ccc(/C=C/c2ccnc3ccccc23)cc1`, the growth with T-47D breast is 43.1%; with BT-549 breast it was 20.2%; in the experiment on MDA-MB-435 melanoma it was 2.49% (active); with SW-620 colon, 26.9%; in the experiment with MCF7 breast, 19.9%; in the experiment on HCT-116 colon, 24.8%. Moreover, the growth was 72.1% with HCC-2998 colon and 29.9% in the experiment with KM12 colon.
On to `O=C1C=CC(=O)N1c1ccccc1`, for which the growth in the experiment with T-47D breast was 99.8%; with BT-549 breast, 97.1%; with MDA-MB-435 melanoma it was 109%; in the experiment with SW-620 colon, 80.9%; in the experiment with MCF7 breast, 106%; in the experiment with HCT-116 colon, 75.1%. Moreover, the growth in the experiment with HCC-2998 colon is 98.7%; with KM12 colon it was 103%.
On to `Cn1c(-c2ccccc2)c(/C=C/C2=[N+](C)c3ccccc3C2(C)C)c2ccccc21`, for which the growth in the experiment with T-47D breast was -3.22% (active); in the experiment with BT-549 breast, 22.1%; in the experiment with MDA-MB-435 melanoma it was 2.09% (active); with SW-620 colon it was 14.3%; in the experiment with MCF7 breast it was 4.58% (active); with HCT-116 colon, 9.76% (active). Besides, the growth in the experiment with HCC-2998 colon is 27%; in the experiment on KM12 colon, -22.8% (active).
For `Nc1ccc(-c2ccc(N)c(S(=O)(=O)O)c2)cc1S(=O)(=O)O`, the growth in the experiment on T-47D breast was 106%; in the experiment on BT-549 breast, 113%; in the experiment with MDA-MB-435 melanoma it was 115%; in the experiment with SW-620 colon, 107%; with MCF7 breast, 104%; in the experiment on HCT-116 colon it was 107%. Moreover, the growth in the experiment with HCC-2998 colon is 113%; in the experiment with KM12 colon, 103%.
On to `O=C1c2ccccc2C(=O)c2c(O)c(Cl)cc(O)c21`, for which the growth was 28.1% in the experiment with T-47D breast; 98.7% in the experiment on BT-549 breast; 102% with MDA-MB-435 melanoma; 72.6% in the experiment on SW-620 colon; 49.9% in the experiment with MCF7 breast; 6.19% (active) with HCT-116 colon. Further, the results for the growth in the experiment with HCC-2998 colon and in the experiment with KM12 colon were 102% and 83.7%, respectively.
For `OC(c1cc(-c2ccc(C(F)(F)F)cc2)nc(C(F)(F)F)c1)C1CCCCN1` (stereo not given), the growth is -69.2% (active) and -89.5% (active) and -17.2% (active) in the experiment with T-47D breast; 52.1% and 93.5% and 85.3% in the experiment on BT-549 breast; -63% (active) and -91.8% (active) and 6.26% (active) with MDA-MB-435 melanoma; -80.4% (active) and -84.6% (active) and -55.6% (active) with SW-620 colon; -88% (active) and -86.5% (active) and -59.3% (active) with MCF7 breast; -82% (active) and -96.2% (active) and 3.87% (active) with HCT-116 colon. Besides, the growth with HCC-2998 colon is -66.8% (active) and -95% (active) and -74.6% (active); in the experiment on KM12 colon it was -80.1% (active) and -85.2% (active) and -62.3% (active).
